From PubChem BioAssay (Tox21)
Records with an inconclusive call do not appear. A call without a number means that no potency is given here. A number with no mark means an inactive call. Calls of active or inactive are those of the source. Unless noted, calls follow the shape of the dose curve; as a rule, active = well fitted curve in the direction sought with a large enough effect in the repeat runs; inconclusive = weak or mixed curves; inactive = no such curve, though single readings can be large; an effect the other way counts as inactive or inconclusive. Non-standard residues stand in square brackets, D forms with d. Residues, ends and D or L forms follow the SMILES beside them. pGlu = O=C1CC[C@@H](C(=O)O)N1; Thz = O=C(O)[C@@H]1CSCN1

How the values were obtained:
[1] = qHTS assay to identify small molecule that activate the aryl hydrocarbon receptor (AhR) signaling pathway - cell viability counter screen (AID 743086); also: nearly all actives have a fitted effect of over 45% in size; also: potency is read from the fitted curve at half-maximal effect
Method in brief: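 HepG2-AhR-luc (HG2L7.5c1) cells, 4000/well, treated 24 h at 37 C with compound; viability measured as CellTiter-Fluor fluorescence after 30 min in the same wells as the luciferase read.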

[2] = qHTS assay to identify small molecule phospholipidosis (PLD) inducers (AID 1259344; active = well fitted curve in the direction sought with a large enough effect; an effect the other way counts as inactive or inconclusive)
Method in brief: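 Quantitative HTS in HepG2: compound plus LipidTOX Red dye for 24 h, paraformaldehyde fixation with Hoechst 33342, widefield high-content imaging; amiodarone as positive and DMSO as negative control.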

[3] = biological target: Nuclear receptor subfamily 1 group I member 2 (Rattus norvegicus) (UniProt Q9R1A7); test: Rat pregnane X receptor (rPXR) activation by small molecules, qHTS assay (AID 1346983); conditions: rPXR luciferase reporter cells, One-Glo luminescence, 24 h; max activation: hits give high values; also: nearly all actives have a fitted effect of over 20% in size; also: potency is read from the fitted curve at half-maximal effect
Method in brief: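 Cell-based rPXR activation assay: rPXR cells, 2,000 per well, rested 5hr at 37 C, then exposed to compounds in DMSO for 24 hr at 37 C. Luciferase activity read by One-Glo luminescence after 30 min at room temperature.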

[4] = biological target: Nuclear receptor subfamily 1 group I member 2 (Homo sapiens) (UniProt O75469); test: Human pregnane X receptor (PXR) activation by small molecules, qHTS assay (AID 1346985); also: nearly all actives have a fitted effect of over 40% in size; also: potency is read from the fitted curve at half-maximal effect
Method in brief: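 DPX-2 cells (HepG2 co-transfected with a PXR response element and a CYP3A4-promoter luciferase construct) were seeded at 2,000 per well, rested 5 hr at 37C, then exposed to DMSO-dissolved compounds for 24 hr. Activation was read as luciferase luminescence.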

[5] = qHTS assay to identify aromatase inhibitors - cell viability counter screen (AID 743084);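 also: cells stimulated with testosterone during compound exposure; nearly all actives have a fitted effect of over 55% in size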; also: potency is read from the fitted curve at half-maximal effect
[6] = biological target: Aryl hydrocarbon receptor (Homo sapiens) (UniProt P35869); test: qHTS assay to identify small molecule that activate the aryl hydrocarbon receptor (AhR) signaling pathway (AID 743085); also: nearly all actives have a fitted effect of over 15% in size; also: potency is read from the fitted curve at half-maximal effect;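 as to activation: HG2L7.5c1 human HepG2 liver cells with stably integrated DRE-driven firefly reporter; series mostly up to about 70 µM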
Method in brief: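 Stably transfected human liver carcinoma cells (HG2L7.5c1; 20 DRE-firefly luciferase) were incubated 5 h, dosed, and kept 24 h at 37C. Agonism was scored from increased luciferase luminescence.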

[7] = biological target: Peroxisome proliferator-activated receptor gamma (Homo sapiens) (UniProt P37231); test: qHTS assay to identify small molecule agonists of the peroxisome proliferator-activated receptor gamma (PPARg) signaling pathway (AID 743094; active = well fitted activation curve with a large enough effect in the signal ratio in the repeat runs, not every such curve was filed as active; the % refers to the signal ratio)
Method in brief: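 Compounds dissolved in DMSO were added to PPARg UAS-bla HEK293H cells for 17 h at 37C, and reporter expression was quantified by fluorescence intensity after 1 h with LiveBLAzer B/G FRET substrate.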

[8] = biological target: Nuclear receptor subfamily 1 group I member 2 (Homo sapiens) (UniProt O75469); test: CYP3A4 induction through human pregnane X receptor (PXR) by small molecules, qHTS assay (AID 1346984); also: nearly all actives have a fitted effect of over 40% in size; also: potency is read from the fitted curve at half-maximal effect
Method in brief: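 Readings come from a luciferase reporter: DPX-2 cells, which are HepG2 cotransfected with PXR and a CYP3A4-promoter construct, were exposed to test compounds for 24 h at 37C before One-Glo detection.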

Chain of Nuclear receptor subfamily 1 group I member 2 (Rattus norvegicus) (Q9R1A7 whole entry, looked up): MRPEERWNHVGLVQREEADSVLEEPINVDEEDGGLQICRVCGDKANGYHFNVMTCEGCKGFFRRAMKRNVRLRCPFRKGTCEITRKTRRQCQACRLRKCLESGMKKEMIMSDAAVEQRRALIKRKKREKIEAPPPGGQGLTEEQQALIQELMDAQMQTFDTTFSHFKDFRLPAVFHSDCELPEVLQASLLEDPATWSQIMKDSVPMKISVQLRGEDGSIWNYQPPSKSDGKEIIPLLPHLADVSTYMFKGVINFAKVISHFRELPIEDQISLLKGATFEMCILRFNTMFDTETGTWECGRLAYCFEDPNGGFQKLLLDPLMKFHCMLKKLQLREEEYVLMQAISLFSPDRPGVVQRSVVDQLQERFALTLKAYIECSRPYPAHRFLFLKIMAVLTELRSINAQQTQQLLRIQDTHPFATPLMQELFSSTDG
Chain of Aryl hydrocarbon receptor (Homo sapiens) (P35869 whole entry, looked up): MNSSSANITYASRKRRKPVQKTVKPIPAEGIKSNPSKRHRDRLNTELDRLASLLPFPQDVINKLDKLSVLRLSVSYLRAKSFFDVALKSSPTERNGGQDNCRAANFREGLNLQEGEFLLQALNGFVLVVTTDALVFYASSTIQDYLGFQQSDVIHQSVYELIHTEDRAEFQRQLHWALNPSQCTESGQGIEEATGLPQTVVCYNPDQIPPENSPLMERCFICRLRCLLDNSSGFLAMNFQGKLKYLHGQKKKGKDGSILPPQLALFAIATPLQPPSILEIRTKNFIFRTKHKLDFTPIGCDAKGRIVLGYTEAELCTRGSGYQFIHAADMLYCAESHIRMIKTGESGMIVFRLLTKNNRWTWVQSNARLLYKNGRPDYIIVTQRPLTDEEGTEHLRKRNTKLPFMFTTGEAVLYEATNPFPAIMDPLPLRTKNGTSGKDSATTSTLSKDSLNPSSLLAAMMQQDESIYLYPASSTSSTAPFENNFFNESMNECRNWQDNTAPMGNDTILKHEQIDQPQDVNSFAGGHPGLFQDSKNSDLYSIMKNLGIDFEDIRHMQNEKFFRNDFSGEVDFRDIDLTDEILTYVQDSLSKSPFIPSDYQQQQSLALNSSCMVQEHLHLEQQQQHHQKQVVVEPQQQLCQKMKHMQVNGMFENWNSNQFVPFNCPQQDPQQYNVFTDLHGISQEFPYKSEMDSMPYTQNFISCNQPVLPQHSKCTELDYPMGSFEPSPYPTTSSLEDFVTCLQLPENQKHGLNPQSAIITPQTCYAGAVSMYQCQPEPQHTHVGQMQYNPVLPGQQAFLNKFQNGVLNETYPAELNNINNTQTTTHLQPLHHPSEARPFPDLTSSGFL
Chain of Peroxisome proliferator-activated receptor gamma (Homo sapiens) (P37231 whole entry, looked up): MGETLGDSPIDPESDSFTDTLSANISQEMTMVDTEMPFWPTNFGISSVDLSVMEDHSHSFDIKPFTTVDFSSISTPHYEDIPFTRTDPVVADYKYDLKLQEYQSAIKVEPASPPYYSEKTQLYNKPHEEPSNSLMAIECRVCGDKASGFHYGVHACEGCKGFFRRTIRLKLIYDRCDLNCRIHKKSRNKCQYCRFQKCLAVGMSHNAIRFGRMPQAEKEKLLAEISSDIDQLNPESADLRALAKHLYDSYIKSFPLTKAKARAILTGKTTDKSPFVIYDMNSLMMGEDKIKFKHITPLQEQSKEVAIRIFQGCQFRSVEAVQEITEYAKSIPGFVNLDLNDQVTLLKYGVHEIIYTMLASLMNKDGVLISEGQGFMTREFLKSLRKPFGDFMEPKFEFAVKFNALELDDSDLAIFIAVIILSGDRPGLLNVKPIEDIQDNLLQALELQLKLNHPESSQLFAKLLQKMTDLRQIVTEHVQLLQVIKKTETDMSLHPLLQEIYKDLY

Row | SMILES | Potency [1] | Potency [2] | max activation [3] [%] | Potency [4] | Potency [5] | Potency [6] | Potency [7] | Potency [3] | PLD induction [2] | Potency [8]
1 | O=[n+]1ccn([O-])c2ccccc21 | inactive | inactive | -1.36 | inactive |  |  |  |  |  | 
2 | CC(C)C(=O)OCC(=O)[C@@]12O[C@H](C3CCCCC3)O[C@@H]1C[C@H]1[C@@H]3CCC4=CC(=O)C=C[C@]4(C)[C@H]3[C@@H](O)C[C@@]12C | inactive | inactive |  | 0.631 µM (active) | inactive | inactive | inactive | 7.94 µM (active) |  | 
3 | CC(=O)O[C@]1(C(C)=O)CC[C@H]2[C@@H]3CCC4=CC(=O)CC[C@]4(C)[C@@]3(F)[C@@H](O)C[C@@]21C | inactive | inactive |  | inactive | inactive | inactive | inactive | 3.55 µM (active) |  | 
4 | O=C(O)c1cc(N=Nc2ccc(O)c(C(=O)O)c2)ccc1O | inactive | inactive | -4.04 | inactive | inactive | inactive | inactive |  |  | 
5 | CCc1ccc(S(=O)(=O)O)cc1 | inactive | inactive | -0.665 | inactive | inactive | 11.9 µM (active) | inactive |  |  | 
6 | O=C1CC[C@@H](C(=O)N2CSC[C@H]2C(=O)O)N1 ([pGlu]-[Thz]-OH) | inactive | inactive | 0.797 | inactive | inactive | inactive | inactive |  |  | 
7 | CCC(=O)OCC(=O)[C@@]1(OC(=O)CC)[C@H](C)C[C@H]2[C@H]3[C@H]([C@@H](O)C[C@@]21C)[C@@]1(C)C=CC(=O)C=C1C[C@H]3Cl | inactive | inactive |  | inactive | inactive | inactive | inactive | 3.98 µM (active) |  | 
8 | CCCCCCCCCCCC(=O)N(CCO)CCO | inactive | inactive | -2.62 | inactive | inactive | inactive | inactive |  |  | 
9 | CCOC(=O)[C@H](CS)NCCN[C@@H](CS)C(=O)OCC | inactive | inactive | -0.64 | inactive | inactive | inactive | inactive |  |  | 
10 | CCCCCCOc1ccc(C(=N)N(CCCC)CCCC)c2ccccc12 | 18.8 µM (active) | inactive | -20.9 |  | 16.8 µM (active) | inactive |  |  |  | 
11 | CCOC(=O)C1=C[C@@H](OC(CC)CC)[C@H](NC(C)=O)[C@@H](N)C1 | inactive | inactive | -4.38 | inactive | inactive | inactive | inactive |  |  | 
12 | CCN(CC)CCOc1ccccc1OC | inactive | inactive | -0.861 | inactive | inactive | inactive | inactive |  |  | 
13 | CN1c2c(nc(N)[nH]c2=O)NCC1CNc1ccc(C(=O)NC(CCC(=O)O)C(=O)O)cc1 (stereo not drawn) | inactive | inactive | -0.71 | inactive | inactive | inactive | inactive |  |  | 
14 | CC(=O)N[C@@H]([C@@H](O)[C@H](O)[C@H](O)CO)[C@@H](O)CC(=O)C(=O)O | inactive | inactive | -0.275 | inactive | inactive | inactive | inactive |  |  | 
15 | O=C(CCCCCCCCCCCCC1CCCC1)Nc1ccc(S(=O)(=O)c2ccc(NC(=O)CCCCCCCCCCCCC3CCCC3)cc2)cc1 | inactive | inactive | -2.51 | inactive | inactive |  | inactive |  |  | 
16 | CC(C)(CO)[C@@H](O)C(=O)NCCC(=O)NCCSSCCNC(=O)CCNC(=O)[C@H](O)C(C)(C)CO | inactive | inactive | -1.96 | inactive | inactive | inactive | inactive |  |  | 
17 | CC[N+](C)(C)Cc1ccccc1Br | inactive | inactive | -1.23 |  | inactive | inactive | inactive |  |  | 
18 | CCCCCCCCCCCCCCCCCC(=O)OCC(C)O (stereo not drawn) | 33.5 µM (active) | inactive | -10.2 | inactive | 18.8 µM (active) | inactive | inactive |  |  | 
19 | COc1cc([C@@H]2c3cc4c(cc3C(O[C@@H]3O[C@@H]5COC(c6cccs6)O[C@H]5[C@H](O)[C@H]3O)C3COC(=O)[C@@H]32)OCO4)cc(OC)c1O (stereo partly drawn) | inactive | inactive |  | 10 µM (active) |  | inactive |  | 28.2 µM (active) |  | 
20 | O=C(NNCNNC(=O)c1ccncc1)c1ccncc1 | inactive | inactive | -3.41 | inactive | inactive | 4.73 µM (active) | inactive |  |  | 

Row | SMILES | Potency [1] | Potency [2] | max activation [3] [%] | Potency [4] | Potency [5] | Potency [6] | Potency [7] | Potency [3] | PLD induction [2] | Potency [8]
21 | COC(=O)[C@H]1[C@H]2C[C@@H]3c4[nH]c5cc(OC)ccc5c4CCN3C[C@H]2C[C@@H](OC(=O)/C=C/c2cc(OC)c(OC)c(OC)c2)[C@@H]1OC | inactive | inactive | -2.27 | inactive | inactive |  | inactive |  |  | 
22 | O=C(O)CN(CC(=O)O)CC1=CC2C(=CC1=O)Oc1cc(O)c(CN(CC(=O)O)CC(=O)O)cc1C21OC(=O)c2ccccc21 (stereo not drawn) |  | inactive | 0.33 | inactive |  | inactive |  |  |  | 
23 | COc1ccc2cc([C@H](C)CO)ccc2c1 | inactive | inactive | -2.68 | inactive | inactive |  | inactive |  |  | 
24 | NC(=O)Oc1ccc(Cc2ccccc2)cc1 | inactive | inactive | -0.809 | inactive | inactive | inactive | inactive |  |  | 
25 | CCSc1ccc2c(c1)N(CCCN1CCN(C)CC1)c1ccccc1S2 |  | inactive | -0.528 | inactive | inactive | inactive | inactive |  |  | 
26 | CCC(=O)NCCC1CCc2ccc3c(c21)CCO3 (stereo not drawn) | inactive | inactive | -2.75 | 28.2 µM (active) | inactive | inactive | inactive |  |  | 
27 | CCCc1nc(C(C)(C)O)c(C(=O)OCc2oc(=O)oc2C)n1Cc1ccc(-c2ccccc2-c2nn[nH]n2)cc1 | inactive | inactive | -4.8 | inactive | inactive | inactive | inactive |  |  | 
28 | Cc1ncc(COP(=O)(O)O)c(CN)c1O | inactive |  | 0.341 | inactive | inactive | inactive | inactive |  | -1.52% [at 7.66 µM] | 
29 | CC[C@@H]1/C=C(\C)C[C@H](C)C[C@H](OC)[C@H]2O[C@@](O)(C(=O)C(=O)N3CCCC[C@H]3C(=O)O[C@H](/C(C)=C/[C@@H]3CC[C@@H](Cl)[C@H](OC)C3)[C@H](C)[C@@H](O)CC1=O)[C@H](C)C[C@@H]2OC | inactive | inactive | -6.11 | inactive | inactive | inactive | inactive |  |  | 
30 | COc1ccc2c(=O)c(C)c(-c3ccccc3)oc2c1CN(C)C | inactive | inactive | -1.96 |  | inactive | 11.9 µM (active) | inactive |  |  | 
31 | CCCCCCCCCCCCCCCCCC(=O)OC[C@@H](O)[C@H]1OC[C@H](O)[C@H]1O | inactive | inactive | -0.713 | inactive | inactive | inactive | inactive |  |  | 
32 | OC[C@H]1O[C@@H](O[C@H]2[C@H](O)[C@@H](O)[C@H](O)O[C@@H]2CO)[C@H](O)[C@@H](O)[C@@H]1O | inactive | inactive | -4.71 | inactive | inactive |  | inactive |  |  | 
33 | CC1(C)C(\C=C/C=C\C=C/C=C2/N(CCCCS(=O)(=O)O)c3ccc4ccccc4c3C2(C)C)=[N+](CCCCS(=O)(=O)[O-])c2ccc3ccccc3c21 |  | inactive |  | inactive |  | inactive | inactive |  |  | inactive
34 | CC(C)CN(C[C@@H](O)[C@H](Cc1ccccc1)NC(=O)O[C@@H]1CCOC1)S(=O)(=O)c1ccc(N)cc1 | inactive | inactive |  | 2.82 µM (active) | inactive | inactive | inactive |  |  | inactive
35 | O=C1/C(=C\c2cccs2)CCC/C1=C\c1cccs1 | 11.9 µM (active) | inactive |  |  |  | 23.7 µM (active) |  | 7.08 µM (active) |  | 
36 | CC(=O)O[C@H]1C(=O)[C@@]2(C)[C@H]([C@H](OC(=O)c3ccccc3)[C@]3(O)C[C@H](OC(=O)[C@H](O)[C@@H](NC(=O)c4ccccc4)c4ccccc4)C(C)=C1C3(C)C)[C@]1(OC(C)=O)CO[C@@H]1C[C@@H]2O |  | inactive |  | 15.8 µM (active) | 6.68 µM (active) | inactive | inactive |  |  | 6.31 µM (active)
37 | C=C1/C(=C\C=C2/CCC[C@]3(C)[C@@H]([C@H](C)OCCC(C)(C)O)CC[C@@H]23)C[C@@H](O)C[C@@H]1O |  | inactive |  |  | inactive |  |  |  |  | 
38 | CCOc1cc(-c2nccc3cc(OC)c(OC)cc23)cc(OCC)c1OCC | 21.1 µM (active) | inactive | 5.49 |  | 29.8 µM (active) | 2.11 µM (active) | inactive |  |  | 
39 | Cc1cc(Nc2ccccc2C(=O)O)ccc1Cl |  | inactive |  |  | inactive | 26.6 µM (active) |  |  |  | 
40 | CS(=O)(=O)OCCCNCCCOS(C)(=O)=O |  | inactive |  |  | inactive | inactive |  |  |  | 
